According to PubChem BioAssay (NCI):
Compounds without any hit were thinned out: in the full panel of roughly 83,000, 20% have a hit.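 Single-concentration screen, 48 h exposure, 96-well plates. Endpoint: percent growth. Below 10 = active.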 Values without a mark were called inactive. Active and inactive are the calls of the source.

Legend:
Assay in all cases: NCI-60 one-dose screen, 48 h (100 = growth as untreated, 0 = no growth, -100 = all killed)
Conditions in all cases: 10 µM unless noted
NCI-H23 lung = system: NCI-H23 lung
NCI-H226 lung = system: NCI-H226 lung
NCI-H322M lung = system: NCI-H322M lung
HOP-62 NSCLC = system: HOP-62 NSCLC
NCI-H460 lung = system: NCI-H460 lung
NCI-H522 lung = system: NCI-H522 lung
786-0 renal = system: 786-0 renal
COLO 205 colon = system: COLO 205 colon
DU-145 prostate = system: DU-145 prostate
K-562 leukemia = system: K-562 leukemia
MALME-3M melanoma = system: MALME-3M melanoma
MDA-MB-231 breast = system: MDA-MB-231 breast
RXF 393 renal = system: RXF 393 renal
SF-268 CNS = system: SF-268 CNS
SF-295 CNS = system: SF-295 CNS
SF-539 CNS = system: SF-539 CNS
UACC-257 melanoma = system: UACC-257 melanoma
M14 melanoma = system: M14 melanoma
A549/ATCC NSCLC = system: A549/ATCC NSCLC

Row | SMILES | growth (NCI-H23 lung) | growth (NCI-H226 lung) | growth (NCI-H322M lung) | growth (HOP-62 NSCLC) | growth (NCI-H460 lung) | growth (NCI-H522 lung) | growth (786-0 renal) | growth (COLO 205 colon) | growth (DU-145 prostate) | growth (K-562 leukemia) | growth (MALME-3M melanoma) [%] | growth (MDA-MB-231 breast) | growth (RXF 393 renal) | growth (SF-268 CNS) | growth (SF-295 CNS) | growth (SF-539 CNS) | growth (UACC-257 melanoma) | growth (M14 melanoma) | growth (A549/ATCC NSCLC)
1 | CC(=O)c1cc(C(=O)N2c3ccccc3Sc3ccccc32)n2ccc3ccccc3c12 | 62.8% | 45.4% | 61.8% | 42.4% | 30% | -38% (active) | 38.4% | 36.3% | 53% | 20.1% | 49.6 | 76.7% | 31.7% | 54.1% | 18.8% | 29.5% | 57.4% | 33.1% | –
2 | CC[C@]12C=CCN3CC[C@@]4(c5cc(NC(=O)COc6cc(O)c7c(=O)cc(-c8ccccc8)oc7c6)c(OC)cc5N(C)[C@H]4[C@@](O)(C(=O)OC)[C@@H]1OC(C)=O)[C@@H]32 | -92.9% (active) | -70.4% (active) | -51.8% (active) | -73.6% (active) | -57.7% (active) | -49.7% (active) | -59.9% (active) | -81% (active) | -33.6% (active) | -1.41% (active) | – | -58.3% (active) | -92.1% (active) | -60.6% (active) | -85.3% (active) | -77.1% (active) | -76.1% (active) | -75.4% (active) | -68.5% (active)
3 | COc1cc2nc(Cl)nc(Nc3cccc(C4=Nc5c(N)nc(N)nc5NC(c5ccc(Br)cc5)C4)c3)c2cc1OC (stereo not given) | 91% | 93% | 98.1% | 43.5% | 28% | 68.2% | 64.7% | 66.3% | 90% | – | – | 92.9% | 77.2% | 84.4% | 32% | 93.2% | 105% | – | 55.9%
4 | CCc1cccc2c3c(sc12)C(c1ccc(Cl)cc1)C(C#N)=C(/N=C/c1ccc(Cl)cc1)O3 (stereo not given) | 17.1% | 53.3% | 37.3% | 37% | 7.17% (active) | 10.8% | 39.5% | 16.7% | 12.1% | 10% | – | 33.8% | -31% (active) | 58.3% | -22.7% (active) | -7.57% (active) | 60.4% | 1.34% (active) | 33.8%
